Compound activity (PubChem BioAssay)
RXFP1 antag: antagonists of human relaxin receptor RXFP1 | activity change, negative = inhibition, % at 57.5 µM | Q9HBX9 | AID 1259400 | HEK293-RXFP1, relaxin-stimulated cAMP HTRF, 30 min; stronger effect = lower value | 350,000 tested, 0.59% active;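 active = activity change of -60% or lower, but not beyond a set lower limit; inconclusive = change between -60% and -40%, or beyond the set limit; inactive = change above -40%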
Target sequence (Q9HBX9 whole entry, looked up): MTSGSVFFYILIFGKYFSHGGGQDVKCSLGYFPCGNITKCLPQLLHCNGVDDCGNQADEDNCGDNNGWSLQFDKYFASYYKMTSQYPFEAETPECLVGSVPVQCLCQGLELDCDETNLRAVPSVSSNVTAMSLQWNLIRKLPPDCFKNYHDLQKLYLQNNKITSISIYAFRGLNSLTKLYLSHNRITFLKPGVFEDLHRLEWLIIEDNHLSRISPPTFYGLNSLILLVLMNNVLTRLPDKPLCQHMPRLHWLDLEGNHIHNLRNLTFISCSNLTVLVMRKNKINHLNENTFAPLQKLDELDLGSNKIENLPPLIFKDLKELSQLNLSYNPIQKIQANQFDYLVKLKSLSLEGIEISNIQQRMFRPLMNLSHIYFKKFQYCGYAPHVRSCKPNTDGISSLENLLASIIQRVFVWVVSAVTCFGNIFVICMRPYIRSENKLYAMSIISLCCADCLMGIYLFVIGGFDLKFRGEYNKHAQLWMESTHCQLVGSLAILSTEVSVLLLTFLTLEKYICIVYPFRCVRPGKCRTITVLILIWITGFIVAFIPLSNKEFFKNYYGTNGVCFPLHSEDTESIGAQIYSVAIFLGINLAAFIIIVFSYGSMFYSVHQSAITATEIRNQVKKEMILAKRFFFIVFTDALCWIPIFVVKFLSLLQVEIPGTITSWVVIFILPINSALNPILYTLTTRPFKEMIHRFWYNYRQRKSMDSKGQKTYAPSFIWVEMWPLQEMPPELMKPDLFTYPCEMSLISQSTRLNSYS
hERG WT inh: blocks the wildtype human KCNH2 potassium channel; Q12809; U2OS, BacMam KCNH2, thallium flux FluxOr; stronger effect = lower value; activity change, % at 1.84 µM; 340,000 tested, 0.37% active; AID 720551;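 active = maximum activity change below -70%; inconclusive = maximum activity change between -70% and -50%; inactive = maximum activity change above -50%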
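U2OS cells were transduced with wild-type KCNH2 virus (2.03 x 10^8 / mL) for 4 h at room temperature, then cultured overnight at 37 C. Thallium flux was read with FluxOr dye. Rate constants were normalized to DMSO controls.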
RXFP1 ag: agonists of human relaxin receptor RXFP1; 370,000 tested, 0.3% active; HEK293T-RXFP1 cAMP TR-FRET, 30 min; response scale: percent of porcine relaxin response, buffer zero; Q9HBX9; Potency, µM (series often up to 57.5 µM), most hits filed as activators; AID 2676; active = well fitted activation curve with a large enough effect; inconclusive = small, poorly fitted or top-dose-only effect; note: nearly all actives have a fitted effect of over 60% in size
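HEK293 cells stably expressing RXFP1, treated 30 min at 37C with compounds plus PDE4 inhibitor Ro 20174; cAMP measured by HTRF TR-FRET. Normalized to buffer and 29 nM porcine relaxin; EC50 by Hill fit.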
KCNH2 3.1 inh: KCNH2 3.1 (human) potassium channel inhibition; U2OS KCNH2 3.1, thallium flux FluxOr; stronger effect = lower value; activity change, % (tested at about 1.8 µM); 340,000 tested, 0.95% active; AID 720553;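 active = maximum activity change below -70%; inconclusive = maximum activity change from -70% to -50%; inactive = maximum activity change above -50%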;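 note: thallium influx rate constant from kinetic fluorescence after stimulation buffer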
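Thallium flux via FluxOr fluorescence (Red40 quencher, 45 min loading) in U2OS cells virally expressing the KCNH2 3.1 isoform (1.77 x 10^8 /mL virus, overnight at 37 C). Rate constants from 2-min kinetic reads post-stimulation, normalised to positive and negative controls.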
pAkt inh: inhibitors of Akt phosphorylation; Neuro2A IGF-stimulated pAkt S473 HTRF, 20 min; stronger effect = lower value; activity change, % for hits at 50 µM; 360,000 tested, 0.32% active; AID 651550; in the data active = activity change below about -80%; inconclusive = mostly about -51% to -80%
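Neuro2A cells in DMEM with 0.5% FBS, overnight at 37 deg C, given compound at single 50 µM final, then IGF (6 nM final) for 20 min at 37 deg C. Lysed; phospho-Akt Ser473 by HTRF after 24 h, 665/615 ratio.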
Hits are given with their value; - = inactive; ? = inconclusive; . = not tested or not shown. Shown are actives, neighbours in structure and some others; about 1.7% of the full set was active somewhere.

SMILES	RXFP1 antag	hERG WT inh	RXFP1 ag	KCNH2 3.1 inh	pAkt inh
CC(C)(C)c1cc(C(=O)NCc2ccccc2)ccn1	-	-	-	-	-88%
COc1cc(C2c3c(-c4ccccc4O)n[nH]c3C(=O)N2Cc2ccco2)ccc1OCC(C)C (stereo not drawn)	-68	.	-	.	.
O=[N+]([O-])c1ccccc1N/N=C/c1cccc(O)c1O	-	-	-	-	-
O=C(O)c1ccccc1C(=O)c1ccc(N2CCOCC2)c([N+](=O)[O-])c1	-69	-	-	-	-
CNC(=O)NC(=O)C(C)OC(=O)c1cc2c(s1)CCCCC2 (stereo not drawn)	-	-	-	-98	-
O=C(O)c1cc2c(=O)c3ccccc3oc2nc1C(F)(F)F	-	-	-	-	-
CCN(C(=O)COC(=O)c1cc(-c2cccs2)nc2ccccc12)C1CCS(=O)(=O)C1 (stereo not drawn)	-	-	-	-	-
CC(C)c1nc(C(N)=O)c2[nH]c(=O)n(-c3ccc(F)cc3)c2n1	.	-	-	-	-
COc1ccc(N(CC(=O)Nc2c(C)n(C)n(-c3ccccc3)c2=O)S(=O)(=O)c2ccc(F)cc2)cc1	-	-	-	?	-
Cc1ccc(C)c(NS(=O)(=O)c2ccc3c(c2)CCCN3C(=O)C2CCC2)c1	-63	.	-	.	.
Cc1cc(C)nc(NN2C(=O)/C(=C/c3ccc(O)cc3)SC2=S)n1	-116	-	-	-	-
N#Cc1nc(-c2ccccc2Cl)oc1NCC1CCCO1 (stereo not drawn)	.	-	-	-72	-
O=C(Oc1ccc(N(Cc2cccs2)C2=NS(=O)(=O)c3ccccc32)cc1)c1ccc(Cl)cc1	-	?	-	-99	-
CCCCn1c2ccccc2c2cc(CC(N)=O)ccc21	-	-	-	-	-
COCCn1c(-c2ccccc2Cl)nc2c(c(=O)c3ccccc3n2C)c1=O	-	-	-	-	-
CN(C(=S)NC(=O)c1ccc(Cl)cc1)C1CCCCC1	-	-74	-	-	-
COCc1ccc(CN2CCCC(C(=O)Nc3ccccc3-c3ccc(OC)cc3)C2)o1 (stereo not drawn)	-	-	-	-	-
CSc1cc(/C=N/O)c(SC)s1	-	-	-	-	-116%
COC(=O)Nc1ccc(S(=O)(=O)n2cnc3ccccc32)cc1	-	-	-	-	-
C=CCn1c(SCC(=O)Nc2ccc(N3CCOCC3)cc2)nnc1-c1ccncc1	-	-	-	-	-
CCCNC(=O)NS(=O)(=O)c1ccc(Cl)cc1	-	-	-	-	-
COc1ccc(-c2noc(CSc3nnc(Cc4ccccc4)n3-c3ccc(Cl)cc3)n2)cc1	-	-	-	-	-
O=S(=O)(Nc1nc2ccccc2nc1Nc1ccc2c(c1)OCO2)c1ccccc1	.	-	-	-96	-
COc1cc(C(=O)Nc2ccc3c(c2)CCN3C(C)=O)cc(OC)c1OC	-	-	-	-	-
O=C(CSc1nnc(NC2CC2)s1)c1ccc[nH]1	-	-	.	-	-
SMILES	RXFP1 antag	hERG WT inh	RXFP1 ag	KCNH2 3.1 inh	pAkt inh
Clc1ccc(OCCCN2CCCC2)cc1Cl	-	-	-	-	-
Cc1ccccc1C(=O)Nc1cccc(NC(=O)c2cccnc2)c1	-	-78.0	-	-	-
Cc1ccc(Nc2nc3ccc(Cl)cc3n3cnnc23)cc1F	-	-127	-	-	-
CCOC(=O)c1cccc(NC(=O)c2cnc3ccccc3n2)c1	-	-	-	-	-96%
CCN1CCN(C(=O)Nc2cccc(C(F)(F)F)c2)CC1	-	-	-	-79.3	-
c1coc(CNc2nc(N3CCCCC3)nc3ccccc23)c1	-	-	-	-	-
Cc1ccc(-n2nnnc2SC(C)C(N)=O)c(C)c1 (stereo not drawn)	-	-	-	-76	-
Brc1ccc2ncnc(NCc3ccco3)c2c1	-	-	-	-	-
Cc1ccc(NC(=O)COC(=O)C2CCC(=O)N2)c(S(=O)(=O)N2CCOCC2)c1 (stereo not drawn)	-	-	-	-	-114%
Cc1ccc(-c2ccc(CN3C(CC(C)C)C(=O)N(Cc4cn(CCC5OCCO5)nn4)CCS3(=O)=O)cc2)cc1 (stereo not drawn)	-	-	.	-	-
CCN1CCN(c2nc3c(C)cccn3c(=O)c2/C=C(\C#N)C(=O)NCCOC)CC1	-	-	25µM	-	-
Cn1nc(CC(=O)Nc2ccc3c(c2)CCC3)c2ccccc2c1=O	-	-	-	-	-126%
CC(c1ccco1)N(C(=O)CSc1ccc(Br)cc1)c1ccccn1 (stereo not drawn)	-	-	-	-	-
COc1ccc(C2/C(=C(/O)c3ccccc3)C(=O)C(=O)N2c2ccccn2)cc1OC (stereo not drawn)	-	-	-	-	-
CC(C)NS(=O)(=O)c1ccc(OCC(=O)NCc2cccnc2)cc1	-	-	-	-	-
COc1cc(/C=C/c2ccc3cccc(O)c3n2)cc(OC)c1OC	-	-	-	-	-
CCCCNc1c(-c2ccc(SC(C)CC)c(OC)c2)nc2ccc(C)cn12 (stereo not drawn)	.	-	?	-	-
Cc1ccc(-n2cc(CNCCn3nc(C)cc3C)c(-c3ccc(F)cc3)n2)cc1	-	-	-	-79.1	-
CCOc1ccc(CN2CCN(C/C=C/c3ccc(OC)cc3)CC2CCO)cc1 (stereo not drawn)	-	-	-	-88	-
Cc1cccc(C(=O)Nc2nnc(-c3ccc(C(C)(C)C)cc3)s2)c1	-	-	-	-89.0	-
O=C(Nc1ccc(F)cc1F)Nc1ccccc1C(=O)NCCN1CCNC1=O	-	-	-	-	-
COc1ccc(NC(=O)C2CCN(C(=O)[C@@H]3Cc4ccccc4CN3)CC2)cc1	-	-	-	-114	-
COc1ccc(-c2noc(CCC(=O)NCCCN3CCC(Cc4ccccc4)CC3)n2)cc1	-	?	-	-103	-
O=C(c1cc(=O)c2cc(Cl)ccc2o1)N(Cc1ccccc1)C1CCS(=O)(=O)C1 (stereo not drawn)	-	.	-	.	.
CC1CC(C)(C)NCc2ccccc21 (stereo not drawn)	-	-	-	-89	-
CCN1C(=O)[C@H]2[C@@H](c3ccc(C)cc3)N3C(=O)N(c4ccc(C)cc4)C(=O)[C@@]3(C)[C@H]2C1=O	.	.	-	.	-
CCCNC(=O)c1nnsc1S(=O)c1ccc(Cl)cc1 (stereo not drawn)	-71	-	-	-	-
CCCCCCCCNc1nc(Cl)nc(NCc2ccco2)n1	-	-	-	-	-
Cc1ccccc1CNC(=O)C(=O)NCCC1CCCCN1S(=O)(=O)c1cccs1 (stereo not drawn)	-	-144	-	-166	-
CC(=O)/C(=N/Nc1ccccc1)Sc1nnc(CCc2ccccc2)n1-c1ccccc1	?	-	-	-90.2	-
